# From PubChem BioAssay (Tox21)
# Where “and” joins values, the source holds several entries; their conditions need not be identical. Identical values can stand only once. Results filed as inconclusive are left out. A call without a number means that no potency is given here. Calls of active or inactive are those of the source. Calls follow the shape of the full dose curve. Starred links: 1 amine or outer side, 2 acyl side, 3 side chain; linkers in the order of their positions; H or OH if unused. Positions of bridges follow the written chain, without caps; N, C: chain ends. Non-standard residues stand in square brackets, D forms with d. Residues, ends and D or L forms follow the SMILES beside them. Chains are numbered I, II in the order given. Actinocin(9to1) = Cc1c2oc3c(C)ccc(C(=O)[*:1])c3nc-2c(C(=O)[*:2])c(N)c1=O; NMeV = CN[C@H](C(=O)O)C(C)C; Sar = CNCC(=O)O
# Assay: qHTS assay for small molecules that induce genotoxicity in human embryonic kidney cells expressing luciferase-tagged ATAD5 - cell viability (AID 651634); also: nearly all actives have a fitted effect of over 25% in size
# Conditions: HEK293T ATAD5-luc cells viability, CellTiter-Fluor, 15.5 h; series mostly up to 83.3 µM
# Excerpt: National Center for Advancing Translational Sciences [NCATS]
# NIH Chemical Genomics Center [NCGC]
# U.S. Environmental Protection Agency [EPA]
# National Institutes of Environmental Health Sciences [NIEHS]
# National Toxicology Program [NTP]
# U.S. Food and Drug Administration [FDA]
# Enhanced Level of Genome Instability Gene 1 (ELG1; human ATAD5) protein levels increase in response to various types of DNA damage. Using a luciferase reporter-gene tagged with ElG1, a cell-based assay [developed by Kyungjae Myung, NHGRI, NIH] was used to measure the induction of ATAD5 in human embryonic kidney cells (HEK293T). So, increase in luciferase activity can be used to identify the compounds that cause genetic stress. In addition to genotoxicity, these cells were also used to test for cytotoxicity by measuring the protease activity within live cells.
# Tox21 Assay Protocol Summary:
# For cytotoxicity screening, 2,000 cells in 5 uL/well were dispensed into white, solid-bottom 1536-well plates using a Multidrop Combi (Thermo Scientific) dispenser. Following transfer of 23 nL compound or DMSO vehicle by a pin tool, the plates were incubated 15.5 hr at 37C and 5% CO2. 1 ul CellTiter-Fluor reagent (Promega, Madison, WI) was then added to each plate and following 30 min incubation at 37C, fluorescence intensity was quantified on a ViewLux CCD-based plate reader.
# Potency is read from the fitted curve at half-maximal effect.
row,SMILES,Potency
1,CCCN[C@H]1CCc2nc(N)sc2C1,inactive
2,CCC(C)(C)C(=O)O[C@H]1C[C@@H](C)C=C2C=C[C@H](C)[C@H](CC[C@@H]3C[C@@H](O)CC(=O)O3)[C@H]21,inactive
3,O=c1n(CC2CO2)c(=O)n(CC2CO2)c(=O)n1CC1CO1 (stereo not given),inactive
4,CCCCN(CCO)CCCC,inactive
5,c1ccc2c(c1)CCCC2C1=NCCN1 (stereo not given),inactive
6,CCCCCCCCCCCCc1ccccc1O,30.6 µM (active)
7,CC(C)(C)NCC(O)c1cc(O)cc(O)c1 (stereo not given),inactive
8,"Cc1c2oc3c(C)ccc(C(=O)N[C@@H]4C(=O)N[C@H](C(C)C)C(=O)N5CCC[C@H]5C(=O)N(C)CC(=O)N(C)[C@@H](C(C)C)C(=O)O[C@@H]4C)c3nc-2c(C(=O)N[C@@H]2C(=O)N[C@H](C(C)C)C(=O)N3CCC[C@H]3C(=O)N(C)CC(=O)N(C)[C@@H](C(C)C)C(=O)O[C@@H]2C)c(N)c1=O (I: T[dV]P[Sar][NMeV] / II: T[dV]P[Sar][NMeV]; ester I:1-I:C, II:1-II:C; linker I:N-II:N via Actinocin(9to1))",16.8 nM (active) and 23.7 µM (active)
9,Cc1cc(C2(c3cc(C)c(O)cc3C)OS(=O)(=O)c3ccccc32)c(C)cc1O,30.6 µM (active) and 17.2 µM (active)
10,[Cl][In]([Cl])[Cl],inactive
11,CC(N)=O,inactive
12,COc1cc(C(=S)N2CCOCC2)ccc1O,inactive
13,C=CC(=O)OCCCCCCCC,inactive
14,Cc1occc(=O)c1OC(=O)C(C)C,inactive
15,COc1ccc(COC(C)=O)cc1,inactive
16,CC(=O)O[C@]1(C(C)=O)CC[C@H]2[C@@H]3C[C@H](C)C4=CC(=O)CC[C@]4(C)[C@H]3CC[C@@]21C,inactive
17,Cc1ccc(S(=O)(=O)Oc2ccc(N=Nc3ccc(-c4ccc(N=Nc5c(O)ccc6cc(S(=O)(=O)O)cc(S(=O)(=O)O)c56)c(C)c4)cc3C)cc2)cc1,54.7 µM (active) and 20 µM (active)
18,Nc1ccc2cc3ccccc3cc2c1,inactive
19,CCOc1ccc2c(c1)C(C)=CC(C)(C)N2,inactive
20,CCC(CO)(CO)COCC(CC)(CO)CO,inactive

row,SMILES,Potency
1,Cc1cc(C(C)(C)C)c(O)c(C(C)(C)C)c1,inactive
2,CCC(C)(Oc1ccc(C2(c3ccc(OC(C)(CC)C(=O)O)cc3)CCCCC2)cc1)C(=O)O (stereo not given),inactive
3,C1COC(NC(C2CC2)C2CC2)=N1,inactive
4,CCCC(=O)c1ccccc1,inactive
5,Cc1c(O)cccc1C(=O)N[C@@H](CSc1ccccc1)[C@H](O)CN1C[C@H]2CCCC[C@H]2C[C@H]1C(=O)NC(C)(C)C,21.1 µM (active) and 23.7 µM (active)
6,OCC(CO)N[C@H]1C[C@](O)(CO)[C@@H](O)[C@H](O)[C@H]1O,inactive
7,CC1=C(C=O)C(C)(C)CC=C1,inactive
8,CC(=O)C1=C(C)[C@@H]2C[C@@]3(C1)[C@H](C)CC[C@H]3C2(C)C,inactive
9,c1cnc2cc3c(cc2n1)C1CNCC3C1,inactive
10,C/C=C/c1ccc(OCC)c(O)c1,inactive
11,COC(=O)/C=C/c1ccccc1,inactive
12,O=C1NCC2(CCN(CCc3ccccc3)CC2)O1,inactive
13,CC1COc2c(N3CCN(C)CC3)c(F)cc3c(=O)c(C(=O)O)cn1c23 (stereo not given),inactive
14,CC(C)(C)c1cc(C(C)(C)C)c(O)c(C(C)(C)C)c1,inactive
15,O=C(Cl)c1cccc(C(=O)Cl)c1,inactive
16,COC(c1ccccc1)(c1ccccc1)[C@H](Oc1nc(C)cc(C)n1)C(=O)O,inactive
17,CCCCCCCCCCCCCC[P+](CCCC)(CCCC)CCCC,30.5 µM (active) and 27.3 µM (active)
18,CCN(CC)CCOc1ccc(/C(=C(\Cl)c2ccccc2)c2ccccc2)cc1,inactive
19,c1ccc2c(c1)-c1cccc3c1c-2cc1ccccc13,inactive
20,COc1ccc(CCN(C)CCCC(C#N)(c2ccc(OC)c(OC)c2)C(C)C)cc1OC (stereo not given),inactive
